Holding throughout (test): NCI-60 one-dose screen, 48 h (100 = growth as untreated, 0 = no growth, -100 = all killed)
One assay has as its system HCT-15 colon. Conditions: 10 µM unless noted.
For the next assay, the system named is HT29 colon. Conditions: 10 µM unless noted.
The next assay concerns SNB-75 CNS. Conditions: 10 µM unless noted.
The test system of the next assay is SNB-19 CNS. Conditions: 10 µM unless noted.
Another assay concerns U251 CNS. Conditions: 10 µM unless noted.
In a further assay the test system is PC-3 prostate. Conditions: 10 µM unless noted.
A further assay deals with SK-MEL-5 melanoma. Conditions: 10 µM unless noted.
The test system of another assay is UACC-62 melanoma. Conditions: 10 µM unless noted.
The next assay has as its system LOX IMVI melanoma. Conditions: 10 µM unless noted.
A further assay relates to SK-MEL-28 melanoma. Conditions: 10 µM unless noted.
The test system of the next assay is SK-MEL-2 melanoma. Conditions: 10 µM unless noted.
The subject of a further assay is EKVX NSCLC. Conditions: 10 µM.
The subject of another assay is UO-31 renal. Conditions: 10 µM unless noted.
A further assay deals with TK-10 renal. Conditions: 10 µM unless noted.
The next assay concerns ACHN renal. Conditions: 10 µM unless noted.
The subject of another assay is CAKI-1 renal. Conditions: 10 µM unless noted.
A further assay concerns A498 renal. Conditions: 10 µM unless noted.
The next assay concerns CCRF-CEM leukemia. Conditions: 10 µM.
In a further assay the test system is MOLT-4 leukemia. Conditions: 10 µM unless noted.
The subject of a further assay is SN12C renal. Conditions: 10 µM unless noted.

About 83,000 compounds went through this panel and 20% of them were active in at least one assay; those are over-represented in the sample as a whole.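 Plates (96-well) were seeded with cells, treated with compound at one concentration, and incubated for 48 hours before percent growth was determined.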 A number with no mark means an inactive call. Activity calls are given as the source filed them. Rule for the calls: active = growth percent below 10; inactive = the rest.

As to `CC1Cc2cc(F)ccc2-n2cccc21` (centres undefined), the growth with HCT-15 colon is 95%; with HT29 colon, 106%; in the assay on SNB-75 CNS it was 96.1%; with SNB-19 CNS it was 121%; in the assay with U251 CNS, 102%; in the assay with PC-3 prostate, 98.2%. For the same compound, the growth in the assay with SK-MEL-5 melanoma is 109%; in the assay with UACC-62 melanoma, 110%; with LOX IMVI melanoma it was 91.7%; with SK-MEL-28 melanoma it was 107%; in the assay on SK-MEL-2 melanoma, 104%; with EKVX NSCLC, 107%. Also, the growth with UO-31 renal is 99.5%; with TK-10 renal, 96.5%; with ACHN renal it was 106%; in the assay on CAKI-1 renal, 101%; in the assay with A498 renal it was 90.7%; in the assay with CCRF-CEM leukemia, 111%. Moreover, in the assay with MOLT-4 leukemia, the growth was 113%.

As to `O=C(N/N=C/c1cc(Cl)ccc1O)C(=O)N/N=C/c1cc(Cl)ccc1O`, the growth in the assay on HCT-15 colon was 44.7%; with HT29 colon, 45.4%; in the assay on SNB-75 CNS, 71.9%; in the assay with SNB-19 CNS, 82.6%; with U251 CNS it was 50%; with PC-3 prostate it was 56.1%. The growth was 56.3% in the assay with SK-MEL-5 melanoma; 64.7% in the assay with UACC-62 melanoma; 47.9% in the assay on LOX IMVI melanoma; 93.2% in the assay with SK-MEL-28 melanoma; 109% with SK-MEL-2 melanoma; 69.2% with EKVX NSCLC. In addition, the growth in the assay on UO-31 renal was 48.2%; with TK-10 renal, 76.3%; with ACHN renal it was 53.4%; with CAKI-1 renal it was 37.2%; with A498 renal it was 81.3%; with CCRF-CEM leukemia, 39.7%. In addition, the growth in the assay on MOLT-4 leukemia was 55.9%.

Take `CC(C)(C)c1ccc([I+]c2ccc(C(C)(C)C)cc2)cc1`: the growth was 69.4% in the assay on HCT-15 colon; 11% in the assay on HT29 colon; 18.7% in the assay on SNB-75 CNS; 13.8% in the assay on SNB-19 CNS; 3.28% (active) with U251 CNS; 0.197% (active) in the assay with PC-3 prostate. The growth is -94.7% (active) in the assay with SK-MEL-5 melanoma; -42.2% (active) in the assay with UACC-62 melanoma; -88% (active) in the assay with LOX IMVI melanoma; 6.31% (active) in the assay on SK-MEL-28 melanoma; -2.7% (active) with SK-MEL-2 melanoma; 15.6% in the assay with EKVX NSCLC. Besides, the growth with SN12C renal is 3.97% (active); in the assay with UO-31 renal it was 62.8%; in the assay with TK-10 renal, 23.5%; in the assay with CAKI-1 renal, 87.6%; in the assay on A498 renal, -2.59% (active); in the assay with CCRF-CEM leukemia, 9.22% (active). Moreover, the growth in the assay with MOLT-4 leukemia is 12.1%.

Regarding `CC(=O)Nc1ccc(CC#N)cc1Br`, the growth in the assay on HCT-15 colon was 105%; with HT29 colon it was 104%; in the assay on SNB-75 CNS it was 91%; in the assay with SNB-19 CNS it was 103%; in the assay with U251 CNS, 104%; in the assay with PC-3 prostate, 95.6%. Besides, the growth with SK-MEL-5 melanoma is 97.8%; with UACC-62 melanoma, 99.6%; in the assay with LOX IMVI melanoma it was 106%; in the assay with SK-MEL-28 melanoma it was 114%; in the assay on SK-MEL-2 melanoma it was 106%; in the assay with EKVX NSCLC it was 112%. Moreover, the growth is 95% in the assay on UO-31 renal; 96.4% in the assay on TK-10 renal; 109% with ACHN renal; 96.5% in the assay on CAKI-1 renal; 79.9% in the assay on A498 renal; 107% in the assay with CCRF-CEM leukemia. In addition, the growth in the assay with MOLT-4 leukemia was 118%.

In the case of `Oc1ccc(Br)cc1/C=N/NC(=S)NC12CC3CC(CC(C3)C1)C2`, the growth in the assay on HCT-15 colon is 9.35% (active); in the assay with HT29 colon, -16.7% (active); in the assay with SNB-75 CNS, 53.3%; in the assay with SNB-19 CNS it was 45.3%; with U251 CNS, 5.5% (active); with PC-3 prostate, -19% (active). Also, the growth was 28.6% with SK-MEL-5 melanoma; 30.1% in the assay on UACC-62 melanoma; -76% (active) with LOX IMVI melanoma; 51.2% with SK-MEL-28 melanoma; 48.2% in the assay with SK-MEL-2 melanoma; 20.1% with SN12C renal. Moreover, the growth is -2.23% (active) in the assay on UO-31 renal; 27.9% in the assay on TK-10 renal; 2.67% (active) in the assay with ACHN renal; -35.3% (active) in the assay on CAKI-1 renal; 53.3% with A498 renal; -21.1% (active) in the assay with CCRF-CEM leukemia. Also, the growth with MOLT-4 leukemia was 1.75% (active).

As to `CC(=O)CCS(=O)c1ccccc1` (centres undefined), the growth in the assay with HCT-15 colon is 110%; with HT29 colon, 97.8%; with SNB-75 CNS it was 96%; with SNB-19 CNS, 98.2%; in the assay on U251 CNS, 97.2%; in the assay on PC-3 prostate it was 94.6%. For the same compound, the growth was 102% in the assay with SK-MEL-5 melanoma; 99.6% with UACC-62 melanoma; 97.1% with LOX IMVI melanoma; 109% with SK-MEL-28 melanoma; 97.1% in the assay with SK-MEL-2 melanoma; 106% in the assay with EKVX NSCLC. Further, the growth is 85.8% in the assay on UO-31 renal; 89% in the assay on TK-10 renal; 112% in the assay with ACHN renal; 101% with CCRF-CEM leukemia; 98.3% in the assay with MOLT-4 leukemia.

Take `CCCC(=O)Nc1ccccc1C(=O)O`: the growth in the assay on HCT-15 colon is 95.4%; with HT29 colon, 96.6%; in the assay on SNB-75 CNS, 89.4%; in the assay on SNB-19 CNS, 106%; with U251 CNS, 89.7%; in the assay on PC-3 prostate it was 103%. Also, the growth in the assay with SK-MEL-5 melanoma is 99%; with UACC-62 melanoma it was 105%; in the assay on LOX IMVI melanoma, 92.5%; with SK-MEL-28 melanoma it was 107%; in the assay with SK-MEL-2 melanoma, 100%; with EKVX NSCLC, 96.4%. Moreover, the growth in the assay with UO-31 renal is 91.3%; with TK-10 renal, 92.3%; in the assay on ACHN renal, 108%; with CCRF-CEM leukemia, 104%; in the assay on MOLT-4 leukemia it was 98.6%.

Regarding `COC1=C(OC)C(=O)c2ccccc2C1=O`, the growth with HCT-15 colon was 101%; in the assay on HT29 colon, 107%; in the assay with SNB-75 CNS, 72.7%; with SNB-19 CNS, 102%; in the assay on U251 CNS, 89.9%; in the assay with PC-3 prostate, 82.3%. In addition, the growth in the assay with SK-MEL-5 melanoma is 13.6%; with UACC-62 melanoma, 101%; in the assay with LOX IMVI melanoma, 63.4%; in the assay with SK-MEL-28 melanoma, 101%; in the assay with SK-MEL-2 melanoma it was 107%; in the assay with EKVX NSCLC, 97.8%. For the same compound, the growth in the assay with UO-31 renal is 78.6%; in the assay with TK-10 renal, 115%; with ACHN renal, 92%; with CCRF-CEM leukemia, 61.6%.

In the case of `CNc1ccc(Nc2ccc(S(=O)(=O)O)cc2)c2c1C(=O)c1ccccc1C2=O`, the growth is 98.6% in the assay on HCT-15 colon; 105% with HT29 colon; 101% with SNB-75 CNS; 104% in the assay with SNB-19 CNS; 96.6% with U251 CNS; 101% in the assay on PC-3 prostate. The growth in the assay on SK-MEL-5 melanoma was 99.9%; in the assay on UACC-62 melanoma it was 94.6%; in the assay with LOX IMVI melanoma it was 88.2%; in the assay with SK-MEL-28 melanoma it was 112%; with SK-MEL-2 melanoma it was 130%; in the assay on SN12C renal, 92.8%. The growth was 102% in the assay on UO-31 renal; 126% in the assay on TK-10 renal; 98.7% in the assay on ACHN renal; 91.9% in the assay with CAKI-1 renal; 113% in the assay with A498 renal; 89.2% with CCRF-CEM leukemia. Besides, the growth in the assay on MOLT-4 leukemia was 106%.
